Inconclusive results are not listed. Active and inactive are the calls of the source. Unless noted, the call rests on the fitted dose curve; in most records, active means well fitted curve in the direction sought with a large enough effect; inconclusive means small, poorly fitted or top-dose-only effect, or another doubt; inactive means no such curve, though single readings can be large; an effect the other way counts as inactive or inconclusive.
How the values were obtained:
[1] = P-glycoprotein substrates identified in KB-3-1 adenocarcinoma cell line, qHTS therapeutic library screen (AID 1346986);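 further: potency is for cytotoxicity meaning loss of cell viability; nearly all actives have a fitted effect of over 60% in size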
In short: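 Counter-screen: cherry-picked hits retested in the KB pair and in HEK-293 pcDNA/MDR-19 cells ± tariquidar. Primary screen used 72 h CellTiter-Glo viability in KB-3-1 and KB-8-5-11.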

[2] = P-glycoprotein substrates identified in KB-8-5-11 adenocarcinoma cell line, qHTS therapeutic library screen (AID 1346987); further: nearly all actives have a fitted effect of over 65% in size
In short: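 KB-8-5-11: colchicine-selected sub-line of KB-3-1 over-expressing P-gp; assay medium lacked colchicine. 72 h drug exposure at 37 degree C, CellTiter-Glo.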

[3] = Primary qHTS for inhibitors of nuclear receptor binding SET domain protein 2 (NSD2) in an isogenic RCH-ACV NSD2 p.E1099K mutant (9B) (AID 1645876); further: nearly all actives have a fitted effect of over 70% in size
[4] = Primary qHTS for inhibitors of nuclear receptor binding SET domain protein 2 (NSD2) in an RCH-ACV wild type WT cells (2C) (AID 1645877); further: nearly all actives have a fitted effect of over 70% in size
[5] = biological target: Catechol O-methyltransferase (Homo sapiens) (UniProt P21964); experiment: Confirmatory Screen for Target Class Profiling of Small Molecule Inhibitors of Methyltransferases (AID 1745852; calls by dose curve); settings: MTase-Glo luminescence, SAH detection, recombinant enzyme; measured here: COMT max response; stronger effect = lower value
Catechol O-methyltransferase (Homo sapiens), sequence (P21964 whole entry, looked up): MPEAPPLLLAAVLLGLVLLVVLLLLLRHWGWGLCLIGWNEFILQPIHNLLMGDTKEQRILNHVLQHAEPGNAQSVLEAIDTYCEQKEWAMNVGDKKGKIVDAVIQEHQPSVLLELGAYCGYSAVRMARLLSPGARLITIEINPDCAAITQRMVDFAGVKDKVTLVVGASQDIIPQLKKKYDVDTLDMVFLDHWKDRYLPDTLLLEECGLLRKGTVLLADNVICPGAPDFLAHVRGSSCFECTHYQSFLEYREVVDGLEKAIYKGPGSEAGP

[6] = biological target: Guanidinoacetate N-methyltransferase (Homo sapiens) (UniProt Q14353); experiment: as above; settings: activity change, negative = inhibition: at 57.3 µM (top of the series) unless noted
[7] = biological target: Nicotinamide N-methyltransferase (Homo sapiens) (UniProt P40261); experiment: as above; settings: MTase-Glo luminescence, SAH detection, recombinant enzyme; measured here: NNMT max response; stronger effect = lower value
Nicotinamide N-methyltransferase (Homo sapiens), sequence (P40261 whole entry, looked up): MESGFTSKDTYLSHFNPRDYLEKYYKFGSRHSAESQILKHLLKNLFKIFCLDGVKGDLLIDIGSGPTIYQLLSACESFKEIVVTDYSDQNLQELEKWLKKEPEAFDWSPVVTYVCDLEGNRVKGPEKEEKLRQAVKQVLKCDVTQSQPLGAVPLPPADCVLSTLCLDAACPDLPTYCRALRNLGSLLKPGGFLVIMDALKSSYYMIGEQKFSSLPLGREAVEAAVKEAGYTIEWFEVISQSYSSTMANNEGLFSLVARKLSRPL

[8] = biological target: Phenylethanolamine N-methyltransferase (Homo sapiens) (UniProt P11086); experiment: as above; settings: MTase-Glo luminescence, SAH detection, recombinant enzyme; measured here: PNMT max response; stronger effect = lower value
Phenylethanolamine N-methyltransferase (Homo sapiens), sequence (P11086 whole entry, looked up): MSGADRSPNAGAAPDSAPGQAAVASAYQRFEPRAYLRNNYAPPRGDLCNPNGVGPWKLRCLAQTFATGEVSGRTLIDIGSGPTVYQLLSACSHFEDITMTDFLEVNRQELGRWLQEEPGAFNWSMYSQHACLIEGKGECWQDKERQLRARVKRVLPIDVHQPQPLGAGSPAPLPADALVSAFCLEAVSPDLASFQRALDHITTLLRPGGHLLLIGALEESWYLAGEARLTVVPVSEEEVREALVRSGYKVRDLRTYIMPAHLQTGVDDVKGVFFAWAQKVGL

[9] = biological target: Glutathione peroxidase 1 (Homo sapiens) (UniProt P07203); experiment: Primary qHTS Assay for Inhibitors of Recombinant Selenoprotein Glutathione Peroxidase 1 (GPX1) (AID 1845191); further: nearly all actives have a fitted effect of over 65% in size
Glutathione peroxidase 1 (Homo sapiens), sequence (P07203 whole entry, looked up): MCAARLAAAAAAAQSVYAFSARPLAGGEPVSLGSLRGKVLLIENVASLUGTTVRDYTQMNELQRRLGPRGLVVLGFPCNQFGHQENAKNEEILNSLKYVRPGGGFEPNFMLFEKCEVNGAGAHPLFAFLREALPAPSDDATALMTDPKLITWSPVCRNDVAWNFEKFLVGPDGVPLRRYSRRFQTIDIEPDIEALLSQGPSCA
In short: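 10 nM GPX1 + cpd, 30 min RT; start w/ 1 mM GSH, 0.5 mM cumene hydroperoxide, 0.5 mM NADPH, 100 nM GR, 0.01% BSA; buffer 50 mM Tris-HCl pH 7.5, 2 mM EDTA, 150 mM NaCl; Fl 340/450, 0 & 15 min.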
Potency means the concentration at half of the fitted maximal effect.

With `O=C1c2ccccc2-c2nc3nnnn3nc21` (tested in a mixture with another compound) the Potency [1] was 920 nM (active), the Potency [2] was 920 nM (active) and the Potency [3] was 82 nM (active). For the same compound, the Potency [4] was 184 nM (active), the activity [5] was -95.2% and the Potency [6] was 482 nM (active). For the same compound, the activity [7] was -67.5%, the activity [8] was -24.7% and the Potency [9] was 16100 nM (active).

— PubChem BioAssay (NCATS)
